Assay outcomes (PubChem BioAssay)
This is a sample that favours compounds with a hit; in the whole collection about 7.5% have one here.
ELG1 genotox = induces genotoxicity in HEK293T cells with luciferase-tagged ELG1. HEK293T ELG1-luciferase reporter, luminescence, 16 h. 330,000 compounds, 1.3% hits. Potency, µM (series often up to 46 µM), for the others: top-dose activity change, positive = activation, actives largely listed as activators. AID 504466; note: % of control where 0% means no effect; nearly all actives have a fitted effect of over 60% in size
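HEK293T cells expressing luciferase-tagged ELG1 were exposed to compound or DMSO vehicle for 16 hr at 37 °C and 5% CO2. Luciferase activity was then measured with ONE-Glo after 30 min at room temperature.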
NPC1 promoter act = activators of NPC1 promoter. 320,000 compounds, 2.4% hits. Potency, µM (titrated, usually from 9.22 µM), without a hit: top-dose activation, most hits filed as activators. AID 485313. Huh7 NPC1 promoter luciferase reporter, 24 h; note: % of control where 0% means no effect; nearly all actives have a fitted effect of over 60% in size
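Luminescence read-out of NPC1 promoter-driven luciferase in stably transfected Huh7 cells; compounds delivered in DMSO and left 24 h at 37C, 5% CO2, qHTS titration format.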
KinaseGlo FLuc = Kinase-Glo luciferase inhibition (counter-screen) | Kinase-Glo luciferase, ATP luminescence, 8 min | Potency, µM (titrated, usually from 38.3 µM), for the others: at the highest dose activity change, negative = inhibition, actives largely listed as inhibitors | 200,000 compounds, 0.28% hits | AID 1379; note: % is set by controls: 0 for no effect and ±100 for the full control effect; nearly all actives have a fitted effect of over 60% in size
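Compound is pinned into ATP-containing buffer (10 uM ATP, imidazole pH 7.2, 7 mM MgCl2). Kinase-Glo luciferase reagent is then added. Light output is recorded following an 8-min room-temperature incubation.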
FLuc modulator = firefly luciferase modulation, counter-screen for miR-21 project | P08659 | purified FLuc, Km substrates, luminescence inhibition | Potency, µM (doses to about 57.5 µM), without a hit: at the top dose activity change, negative = inhibition, actives largely listed as inhibitors | 360,000 compounds, 6.9% hits;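 note: plate controls were vehicle for no effect and reference inhibitor for full effect; nearly all actives have a fitted effect of over 55% in size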
Target sequence (P08659 whole entry, looked up): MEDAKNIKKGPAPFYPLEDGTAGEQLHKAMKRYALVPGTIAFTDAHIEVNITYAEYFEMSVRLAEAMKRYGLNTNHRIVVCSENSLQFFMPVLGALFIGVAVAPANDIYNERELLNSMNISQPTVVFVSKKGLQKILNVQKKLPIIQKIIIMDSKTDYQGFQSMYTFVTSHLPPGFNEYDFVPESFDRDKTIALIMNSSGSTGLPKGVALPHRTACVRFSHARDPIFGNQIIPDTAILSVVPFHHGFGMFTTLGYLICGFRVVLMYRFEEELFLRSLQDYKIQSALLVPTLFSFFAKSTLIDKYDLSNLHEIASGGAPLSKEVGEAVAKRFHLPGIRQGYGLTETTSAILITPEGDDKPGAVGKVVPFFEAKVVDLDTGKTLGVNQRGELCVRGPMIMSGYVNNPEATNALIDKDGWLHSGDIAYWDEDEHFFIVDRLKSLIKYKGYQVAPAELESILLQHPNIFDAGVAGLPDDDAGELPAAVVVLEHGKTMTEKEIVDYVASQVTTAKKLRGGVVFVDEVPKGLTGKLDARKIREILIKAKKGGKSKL
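Purified P. pyralis luciferase, 10 nM final, with Km-level 10 uM D-luciferin and 10 uM ATP in 50 mM Tris acetate pH 7.5, 10 mM Mg acetate, 0.01% Tween-20, 0.05% BSA; 6-point qHTS titration about 60 µM downward; luminescence read.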
Rab9 prom act = Rab9 promoter activation; Huh7 Rab9 promoter-luciferase reporter, luminescence, 24 h; Potency, µM (doses to about 9.22 µM), inactives show at the highest dose activation, negative = inhibition, actives largely listed as activators; 320,000 compounds, 2.8% hits; note: % of control where 0% means no effect; nearly all actives have a fitted effect of over 60% in size
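Huh7 cells stably carrying a Rab9 promoter-luciferase reporter, 1500 cells per well in OP-MEM I with 10% FBS, treated with compound 24 hours at 37C. Luciferase activity read by luminescence after 10 minutes with Amplite reagent.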
SMN2 splice up = enhancers of SMN2 splice variant expression; Potency, µM (doses to about 46.1 µM), without a hit: at the highest dose activity change, positive = activation, hits mostly activators; 210,000 compounds, 2.8% hits; AID 1458; HEK293 SMN2-luciferase splicing reporter, luminescence, 30-36 h; note: % of control where 0% means no effect; nearly all actives have a fitted effect of over 55% in size
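HEK293 cells carry an SMN2 […]–luciferase reporter in which exon 7 inclusion puts luciferase in frame. Cells were plated 10-12 h before compound addition, then incubated 30-36 h at 37C. ONE-Glo luminescence was read; sodium butyrate at 4.5 mM final served as control.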
An asterisk follows results filed as active; ? = inconclusive; / = no result shown; [ ] = remark or other dose. Calls come from the whole dose curve; as a rule, active = well fitted curve in the direction sought with a large enough effect; inconclusive = small, poorly fitted or top-dose-only effect, or another doubt; inactive = no such curve, though single readings can be large; an effect the other way counts as inactive or inconclusive. Potency is the fitted concentration of half-maximal effect.

SMILES | ELG1 genotox | NPC1 promoter act | KinaseGlo FLuc | FLuc modulator | Rab9 prom act | SMN2 splice up
CC(=O)c1c(C)[nH]c(C(=O)Nc2nc(-c3ccc(Cl)cc3)cs2)c1C | -13% | -2% | 0% | -7% | -3% | -45%
Cc1ccc(N2C(=O)c3ccccc3NC2c2ccccc2O)cc1 (stereo unspecified) | ? | 2.5µM* | / | ? | 0.89µM* | /
O=C(NC1CCOC1)c1cc(COc2cccc(C(F)(F)F)c2)on1 (stereo unspecified) | ? | 0% | / | 24µM* | ? | /
CC(=O)Nc1cccc(-c2csc(Nc3ccc(Cl)cn3)n2)c1 | ? | 2µM* | 3% | 2.4µM* | 3.2µM* | 11µM*
N#C/C(=N\Nc1ccc(F)cc1)C(=O)C1CC1 | -2% | 8% | / | -13% | 2% | /
O=C(Cn1c(=O)oc2cc(S(=O)(=O)N3CCCCCC3)ccc21)Nc1cccc(C(F)(F)F)c1 | / | / | / | -6% | / | /
CC(C)(C)c1nnc(N/N=C/c2ccccc2O)n(N)c1=O | -2% | -7% | -2% | ? | -16% | -71%
CCOC(=O)N1CCN(C(=O)CSc2ccc(-c3cccnc3)nn2)CC1 | -2% | -5% | -2% | 0% | -5% | -1%
COC(=O)c1cc(S(=O)(=O)N2CCCC2=O)c(Cl)cc1Cl | ? | -8% | / | -1% | 0% | /
CCSc1nnc(NC(=O)c2cc3c(s2)CCCC3)s1 | 7% | 2.5µM* | -2% | ? | 1.6µM* | ?
Cc1c(C(=O)Nc2cccc(C(F)(F)F)c2)oc2ccc3c(c12)C(=O)CC(C)(C)O3 | / | / | / | 3.4µM* | / | /
Cc1nc(N)nc(N/N=C/c2c(F)cccc2Cl)n1 | 8% | 7% | / | ? | -2% | /
Cc1ccn2cc(-c3cccc(S(=O)(=O)N4CC(C)OC(C)C4)c3)nc2c1 (stereo unspecified) | 0% | -2% | / | ? | -11% | /
C=CCN(CC=C)S(=O)(=O)c1ccc2nc(NC(=O)C(C)C)sc2c1 | 4% | -26% | 3% | 6% | -22% | -23%
COc1ccc(OCc2cc(C(=O)NC(C)Cc3cccnc3)no2)c(Cl)c1 (stereo unspecified) | 2% | 15% | / | 13µM* | 2% | /
O=C(/C=C/c1ccc(N2CCC(c3ccccc3)=N2)cc1)c1ccccc1 | -2% | 20% | -2% | 15µM* | 20% | -10%
O=c1c(=O)n(-c2ccccc2)ccn1Cc1c(F)cccc1Cl | / | / | / | 1% | / | /
COc1cccc(NC(=O)CN(C)C(=O)C2CCN(C(=O)c3ccccc3C)CC2)c1 | -8% | -1% | / | 4% | 1% | /
CCOC(=O)C1(Cc2cccc(OC)c2)CCCN(C(=O)CCc2cccnc2)C1 (stereo unspecified) | ? | 16% | -1% | 17µM* | ? | /
COC(=O)[C@H](Cc1ccccc1)NC(=O)NCc1ccc(C)cc1 | 0% | 4% | / | 21µM* | -7% | /
CCOc1ccc(-c2nc(=S)[nH][nH]2)cc1 | ? | 15% | -1% | 15µM* | ? | ?
Cc1ccn2cc(-c3cccc(S(=O)(=O)N4CCCC4)c3)nc2c1 | 6% | 14% | / | 12µM* | 9% | /
CCOC(=O)C1(C)C=C(Nc2cccc(C(=O)O)c2)C(=O)N1c1ccccc1 (stereo unspecified) | / | / | / | 24µM* | / | 13µM*
O=C(/C=C/Sc1ccccc1)c1ccc(Cl)cc1 | ? | 4% | -9% | 1.1µM* | 2% | 8%
CCc1nc(SCC(=O)NCCc2ccccc2)c2oc3ccccc3c2n1 | -5% | -3% | -4% | -19% | 4% | -15%
SMILES | ELG1 genotox | NPC1 promoter act | KinaseGlo FLuc | FLuc modulator | Rab9 prom act | SMN2 splice up
Oc1ccc(-c2csc(Nc3ccccn3)n2)c(O)c1 | 9.2µM* | 1.8µM* | / | 4.8µM* | 3.2µM* | /
Cc1cc(C)c(NC(=O)c2sc3nc(C)cc(C)c3c2N)c(C)c1 | / | / | / | -4% | / | -2%
COc1ccc(NC(=O)Cc2ccc(C)c(C)c2)cc1S(=O)(=O)N1CCCCC1 | -5% | / | / | / | / | /
Cc1c(/C=C/C(=O)c2ccccc2O)cnn1C | ? | 3.5µM* | ? | 1.3µM* | 2.5µM* | 16µM*
Cc1cccc(NC(=O)/C(C#N)=C/c2cccc([N+](=O)[O-])c2)n1 | -1% | 0% | / | ? | -3% | /
COc1ccc(C(=O)Nc2ccc(Cl)cn2)cc1Cl | ? | 2.5µM* | -5% | 11µM* | 3.5µM* | ?
Cc1nc(-c2ccccc2)sc1C(=O)O | 9% | 19% | -6% | ? | 23% | ?
CN1C=CC(=C2C(=O)c3ccccc3C2=O)C=C1 | 2.9µM* | 0.45µM* | ? | 3µM* | 0.35µM* | 13µM*
N/C(=N\N=C\c1ccc([N+](=O)[O-])cc1)c1nonc1N | 5.2µM* | 1.6µM* | / | ? | 1.4µM* | /
CCOC(=O)c1sc(=NC(=O)c2ccccc2)n(C)c1C | ? | -1% | -7% | 2.1µM* | 19% | 8.9µM*
Cc1cc([N+](=O)[O-])ccc1NC(=O)c1cncc(Br)c1 | -5% | -3% | 2% | 2% | 1% | -4%
Cc1cccc(C(=O)Nc2cccc(C(=O)N3CCOCC3)c2)c1 | 17% | 18% | 16% | ? | 14% | 6%
CCc1ccc(NC(=O)c2cnn3ccccc23)cc1 | 0.18µM* | 0.32µM* | -18% | 0.34µM* | 0.11µM* | 1.8µM*
